{"source": "ChEMBL document CHEMBL4513216", "about": "“Probing the Open Global Health Chemical Diversity Library for Multistage-Active Starting Points for Next-Generation Antimalarials” (ACS Infect Dis, 2020)", "note": "About 2,100 (3.2%) of roughly 65,000 compounds showed an effect of 50% or more. The median lay at about -52%. For the sample, strong results were picked, then their nearest neighbours and some compounds at random."}
{"system": "Plasmodium falciparum", "assay": "Screen against P. falciparum Asexual Blood Stage (ABS), at 5uM", "type": "functional, Dd2", "details": "tested at 5 uM", "units": {"INHIBITION": "%"}}
{"smiles": "Cc1ncsc1CN1C[C@@H]2CN(Cc3cccnc3)CCO[C@@H]2C1", "INHIBITION": -49.8}
{"smiles": "Fc1cnc(N2CCO[C@H]3CN(CC4CCOC4)C[C@H]32)nc1", "note": "(some centres undefined)", "INHIBITION": -57.2}
{"smiles": "Cc1ccc(C(C)NCc2cn(CCC(N)=O)c3ccccc23)cc1C", "note": "(centres undefined)", "INHIBITION": 82.8}
{"smiles": "COc1ccc(C(=O)C2CCCN(CCc3ccccc3)C2)c(OC)c1", "note": "(centres undefined)", "INHIBITION": 71.8}
{"smiles": "CCn1ncc(CN2CCCC(C(=O)c3ccc(Cl)cc3)C2)c1C", "note": "(centres undefined)", "INHIBITION": 70.5}
{"smiles": "Cc1cnn(CC(C)NCc2ccc(C#N)cc2F)c1", "note": "(centres undefined)", "INHIBITION": -84.2}
{"smiles": "c1ccc2nc(CN3CCCC3c3noc(C4CC4)n3)ccc2c1", "note": "(centres undefined)", "INHIBITION": 72.7}
{"smiles": "CCS(=O)(=O)NC[C@]12COC[C@H]1CN(Cc1ccncc1)C2", "INHIBITION": -65.2}
{"smiles": "Cc1noc([C@]23COC[C@H]2CN(Cc2cc(C)on2)C3)n1", "INHIBITION": -5.88}
{"smiles": "CC(N)C(=O)N1CCC(Oc2cccc(C(F)(F)F)c2)CC1", "note": "(centres undefined)", "INHIBITION": 76.6}
{"smiles": "COCC(=O)NC(C)Cc1cccc(Cl)c1", "note": "(centres undefined)", "INHIBITION": -14.8}
{"smiles": "c1cncc(C(Cn2cnnc2)N2CCOCC2)c1", "note": "(centres undefined)", "INHIBITION": -88.3}
{"smiles": "CCc1ncc(CN(CCc2ccccc2)Cc2cccs2)cn1", "INHIBITION": -80.9}
{"smiles": "O=C(NCCc1ccccc1)NCCN1CCC(c2cccs2)CC1", "INHIBITION": 77.6}
{"smiles": "CC(Cc1c(F)cccc1F)NC(=O)Nc1cnn(CC(N)=O)c1", "note": "(centres undefined)", "INHIBITION": -77.1}
{"smiles": "COCCN1CCN(c2ccc(C)nn2)Cc2cccnc21", "INHIBITION": -2.72}
{"smiles": "CC(C)N(C)Cc1cncc2c1CCN(CC(=O)N(C)C)C2", "INHIBITION": -31.3}
{"smiles": "CN(Cc1cccc(F)c1)C(=O)CN1CCCC1CCc1ccccc1", "note": "(centres undefined)", "INHIBITION": 75}
{"smiles": "Cc1cnccc1NCCNC1CCN(CC(C)C)CC1", "INHIBITION": 80}
{"smiles": "CCN(CC)S(=O)(=O)N1C[C@@H](c2ccccc2)[C@H]2[C@H]1CCCCCN2C", "INHIBITION": 71.7}
{"smiles": "O=C(CN1CCN(C(=O)Cc2ccc3c(c2)OCCO3)CC1)NC1CC1", "INHIBITION": -148}
{"smiles": "Fc1cccc(CN2CCC(c3cc4ncccc4cn3)CC2)c1F", "INHIBITION": 89.4}
{"smiles": "c1cncc(COCC2CC[C@H]3[C@H]2OCCN3Cc2ccoc2)c1", "note": "(some centres undefined)", "INHIBITION": -12.2}
{"smiles": "CN1CCC2(CCCN(c3nccc(C(F)(F)F)n3)C2)CC1", "INHIBITION": 79.4}
{"smiles": "COCCN1CCN(c2cccc(C)n2)Cc2ccc(C)nc21", "INHIBITION": -14.7}
{"smiles": "CC(C)C[C@H](N)COc1cccc(F)c1Oc1cccc(Cl)c1", "INHIBITION": 85.5}
{"smiles": "Cc1ccccc1CC(=O)N1C[C@@H]2CC[C@H]1CN(Cc1cccnc1)C2", "INHIBITION": -11.4}
{"smiles": "CN1[C@@H]2CC[C@H]1CN(c1cc(Sc3cccs3)nc(N)n1)CC2", "INHIBITION": 19.3}
{"smiles": "CC(C)c1ncc(Cl)c(C(=O)N2CCN3CCCCC3C2)n1", "note": "(centres undefined)", "INHIBITION": -158}
{"smiles": "CCN1CCOCC2(C1)CN(C(=O)c1c(C)noc1C)CCO2", "note": "(centres undefined)", "INHIBITION": -31}
{"smiles": "Cc1cc(C)c(CNc2ncnc3ccsc23)c(=O)[nH]1", "INHIBITION": -52}
{"smiles": "COc1ccc(CNCc2ccnc(N3CCCC3)c2)c(OC)c1", "INHIBITION": 73.6}
{"smiles": "O=C(NCc1ccccn1)[C@]12COC[C@H]1CN(C1CCC1)C2", "INHIBITION": -26.3}
{"smiles": "CN(C)[C@@H]1CCN(c2ncc(F)cn2)[C@H]1Cc1ccccc1", "INHIBITION": 89}
{"smiles": "c1cncc(COC[C@@H]2CCC[C@]23CNCCO3)c1", "INHIBITION": -12.9}
{"smiles": "CC(C)CN1CCCC1c1cc[nH]n1", "note": "(centres undefined)", "INHIBITION": 91}
{"smiles": "CN(C[C@@H]1CCC[C@@H]2CN(Cc3cccnc3)C[C@@H]21)C1CC1", "INHIBITION": 56.5}
{"smiles": "Fc1ccc(OCCNC2CCN(Cc3ccncc3)CC2)c(F)c1", "INHIBITION": 74.2}
{"smiles": "CN(C)CCNC(=O)c1ccn(-c2ccc3ccccn23)n1", "INHIBITION": 84}
{"smiles": "O=C(C1CCCO1)N1CCC2(CC1)CNCCO2", "note": "(centres undefined)", "INHIBITION": -75.2}
{"smiles": "c1cncc(OC[C@]23COC[C@H]2CN(C2CCC2)C3)c1", "INHIBITION": -4.29}
{"smiles": "COCCN1CCC2(C1)CN(c1ncc(F)cn1)C2", "INHIBITION": -81.1}
{"smiles": "CC(C)CN1CCC2(CC1)C(=O)Nc1ccc(C(=O)N(C)C)cc12", "INHIBITION": -21.2}
{"smiles": "CC(C)CN1CCC(NCCNc2cccnc2)CC1", "INHIBITION": 79.1}
{"smiles": "CCC(CC)(CN)NC(C)c1ccccc1", "note": "(centres undefined)", "INHIBITION": 83.4}
{"smiles": "Cc1cccc(CN2C[C@@H]3CCCO[C@@H]3[C@H](NS(C)(=O)=O)C2)n1", "INHIBITION": -63.9}
{"smiles": "FC(F)(F)c1cc(-c2cccs2)nc(N2CCN3CCCC3C2)n1", "note": "(centres undefined)", "INHIBITION": -47.6}
{"smiles": "CC(C)CNC(=O)N1C[C@H]2CCN[C@H]2C1", "INHIBITION": 14}
{"smiles": "Cc1ncc2c(c1CNC(=O)C1(C)CC1)CCNC2", "INHIBITION": -29.6}
{"smiles": "CC(C)NC(=O)[C@@H]1CC[C@@H]2[C@@H](CCN2Cc2cn(C)c3ccccc23)O1", "INHIBITION": 77.6}
{"smiles": "Cc1nn(-c2ncccn2)c2c1C(c1cnn(C)c1C)SCC(=O)N2", "note": "(centres undefined)", "INHIBITION": -1.18}
{"smiles": "Cc1nc(NCC2CC2)nc2c1COCC21CCNC1", "note": "(centres undefined)", "INHIBITION": -88.5}
{"smiles": "c1ccc(-c2nc3c(c(NCc4n[nH]c5c4CCC5)n2)CCNC3)cc1", "INHIBITION": 89.6}
{"smiles": "Cn1ccnc1CN1CCN2C[C@H](Oc3cncnc3)C[C@H]2C1", "INHIBITION": -70.4}
{"smiles": "O=C1CC2(CCN(Cc3ccc(Cl)s3)C2)C(=O)N1", "note": "(centres undefined)", "INHIBITION": -155}
{"smiles": "CCc1ncc(CN2CCC3(CCCN(CC4CCC4)C3)C2)cn1", "note": "(centres undefined)", "INHIBITION": 8.28}
{"smiles": "COc1cccc(CN(C)Cc2[nH]c3ccccc3c2C)c1O", "INHIBITION": 88.7}
{"smiles": "CN1CCN(c2ccccc2CNC(=O)Cc2cccc(F)c2)CC1", "INHIBITION": 77.4}
{"smiles": "CCc1cccc(NC(=O)CCN2CC=C(c3cnn(C)c3)CC2)c1", "INHIBITION": -33.3}
{"smiles": "COc1ccc2c(c1)c(C(=O)Nc1n[nH]c(C(C)C)n1)cn2C(C)C", "INHIBITION": 22.8}
{"smiles": "Cc1nc(CCN)cc(N2CCC(O)(c3ccc(Cl)cc3)CC2)n1", "INHIBITION": 91.7}
{"smiles": "CCc1nc(CC(=O)N2CCCC2CN2CCCC2)cs1", "note": "(centres undefined)", "INHIBITION": -48.9}
{"smiles": "O=C(c1cnc(-c2ccccc2)s1)N1CCC2(CC1)OCCO2", "INHIBITION": -174}
{"smiles": "CN1C(=O)C2(CCN(CC3CC3)CC2)c2ccccc21", "INHIBITION": 25.6}
{"smiles": "CCC(=O)N1CCN(Cc2cnc(C)nc2)[C@H]2CS(=O)(=O)C[C@H]21", "INHIBITION": -106}
{"smiles": "COc1cc(CNCC(O)c2ccc(C)cc2)cc2c1OCCO2", "note": "(centres undefined)", "INHIBITION": 48.2}
{"smiles": "Cc1cnn(CC(C)NCc2cccnc2)c1", "note": "(centres undefined)", "INHIBITION": -41.2}
{"smiles": "CC(Cn1cncn1)NCc1ccc2nonc2c1", "note": "(centres undefined)", "INHIBITION": -92.4}
{"smiles": "COc1ccccc1CCN1CCCC(CN(C)Cc2ccc(C)o2)C1", "note": "(centres undefined)", "INHIBITION": 87.8}
{"smiles": "CC(C)(C)c1cn2c(n1)C(CNCc1cnn3ccccc13)CCC2", "note": "(centres undefined)", "INHIBITION": 80}
{"smiles": "Cc1n[nH]c2c1C(c1ccncc1)SCC(=O)N2", "note": "(centres undefined)", "INHIBITION": -28}
{"smiles": "C1CCC(c2nc3c(c(N4CCN5CCCC5C4)n2)CCNCC3)C1", "note": "(centres undefined)", "INHIBITION": 77.4}
{"smiles": "COCCN1CCN(Cc2ccncc2)[C@H]2CS(=O)(=O)C[C@H]21", "INHIBITION": -111}
{"smiles": "O=C(O)[C@@H]1CN(CC(=O)N2CCCCCC2)C[C@H]1c1ccc(F)cc1", "INHIBITION": -66.2}
{"smiles": "CCOCC(O)CN1CCN(C(=O)Cc2ccccc2Cl)CC1", "note": "(centres undefined)", "INHIBITION": -121}
{"smiles": "c1cnnc(N2CCCC2CNc2ncnc3ccccc23)c1", "note": "(centres undefined)", "INHIBITION": 81.1}
{"smiles": "N[C@H]1CN(CCOc2ccc(F)cc2)C[C@@H]1C1CC1", "INHIBITION": 76.5}
{"smiles": "CN1C(=O)C2(CCN(Cc3cccnc3)CC2)c2cccc(F)c21", "INHIBITION": -61.4}
{"smiles": "CC(Cc1c(F)cccc1F)NC(=O)CSCC(N)=O", "note": "(centres undefined)", "INHIBITION": -46.4}
